We go through 23 compounds from PubChem BioAssay (EPA / NIEHS).

Records with an inconclusive call do not appear. Active and inactive are the calls of the source. How the source made its calls: active means hit-call score of the fitted dose curve at least 0.9, where 1 is the maximum; inconclusive means response in the unintended direction; inactive means score below 0.9.

The assay can be described thus: ACEA_AR_antagonist_AUC_viability: ACEA Biosciences xCELLigence Real-Time Cell Analysis on Androgen Receptor Antagonism for Viability (AID 2283776).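 Further: area under impedance growth curve at 80 h after dosing as viability; hits lower the growth signal relative to DMSO meaning cytotoxicity.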 An outline of the steps: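 22Rv1 human prostate cancer cells were seeded on electrode plates, monitored overnight, then exposed to eight 1:4 dilutions from 100 uM final. Impedance-based growth kinetics at 80 h gave an AUC viability endpoint normalized to DMSO.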

For `COC(=O)CCCCC(=O)OC`, the outcome was inactive.
Turning to `CCCCCCCCCCCCCCCS(=O)(=O)Oc1ccccc1`, the compound was called inactive.
On to `CC[C@H](C)[C@@H](C(=O)O)n1sc2ccccc2c1=O`, for which the call was inactive.
On to `CCCCC(CC)COC(=O)CCCCC(=O)OCc1ccccc1` (stereo not drawn), for which the outcome was inactive.
Turning to `CC1=C(/C=C/C(C)=C/C=C/C(C)=C/C(=O)O)C(C)(C)CCC1`, the AC50 was 78.6 µM (active).
For `CC(O)CO` (stereo not drawn), the AC50 was 11.9 µM (active).
As to `CCCCCCCCC(=O)O`, the result was inactive.
In the case of `CC(C)CCCCCCOC(=O)CCCCC(=O)OCCCCCCC(C)C`, the result was inactive.
Same read-out and setting: the same measure for `CC(C)(C)c1cccc(C(C)(C)C)c1O`: “inactive”.
Regarding `NC(=O)N(O)[C@@H]1C=C[C@H](Oc2cccc(Oc3ccc(F)cc3)c2)C1`, the AC50 is 25 µM (active).
On the same count and under the same terms, the same measure for `CCN(CC)CCNc1ccc(CNC=O)c2sc3ccc(OC)cc3c(=O)c12`: 5.35 µM (active); for `OC1CCC(C2CCCCC2)CC1` (stereo not drawn): 50 µM (active); for `CC(C)(C)c1ccc(O)c(C(C)(C)C)c1`: 21 µM (active).
For `Oc1cccc(O)c1`, the result was inactive.
Regarding `C[C@@H]1C[C@H]2[C@@H]3CCC4=CC(=O)C=C[C@]4(C)[C@@]3(F)[C@@H](O)C[C@]2(C)[C@@]1(O)C(=O)COP(=O)(O)O`, the result was inactive.
For the compound `CCOC(=O)CC(O)(CC(=O)OCC)C(=O)OCC`, the compound was classed as inactive.
In the case of `OC1CCCCC1`, the compound was classed as inactive.
For the compound `O=C(OCCOCCOC(=O)c1ccccc1)c1ccccc1`, the call was inactive.
For the compound `CCCCOCCO`, the compound was called inactive.
For the compound `c1ccc2c(c1)Cc1ccccc1-2`, the compound was called inactive.
Turning to `CCCCCCCCCCCCCC[N+](C)(C)C`, the AC50 is 6.52 µM (active).
Take `COCC(C)O` (stereo not drawn): the compound was called inactive.
In the case of `CCCCCCCCOC(=O)CCCCCCCCC(=O)OCCCCCCCC`, the compound was called inactive.
